# Screens deposited in PubChem by National Center for Advancing Translational Sciences (NCATS).
# The list is not random: actives were taken first. Their share in the collection is about 21%.
# CHX counter: Cycloheximide Counterscreen for Small Molecule Inhibitors of Shiga Toxin; 12% of 300,000 active; cell reporter, cycloheximide protein synthesis inhibition counterscreen; max response, %; in the data active means max response mostly above about 13%, no sharp cut-off; inactive means mostly below about 14%; further: read at 38.3 µM for the half of the compounds with a filed dose; 0% is about no effect
# Pf growth 96h: Primary qHTS for delayed death inhibitors of the malarial parasite plastid, 96 hour incubation; P. falciparum luciferase reporter growth, 96 h; Potency, µM (highest dose often 28.7 µM), for the others: at the highest dose activity change, negative = inhibition, most hits filed as inhibitors; 6.9% of 320,000 active; further: potency means the concentration at half of the fitted maximal effect; on the % scale 0 is the no-effect control and ±100 the full control effect
#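 P. falciparum expressing integrated firefly luciferase grown in erythrocytes (2% hematocrit, 0.05% parasitemia final) with compounds for 96 hours at 37 C, 5% CO2. Growth inhibition read as loss of luminescence after adding luciferase detection reagent.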
# Pf growth 48h: Primary qHTS for delayed death inhibitors of the malarial parasite plastid, 48 hour incubation | P. falciparum luciferase growth in erythrocytes, 48 h | Potency, µM (highest dose often 28.7 µM), for inactives: top-dose activity change, negative = inhibition, usual class: inhibitors | 5.9% of 310,000 active; further: potency means the concentration at half of the fitted maximal effect; on the % scale 0 is the no-effect control and ±100 the full control effect
#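 A one-generation exposure of luciferase-tagged malaria parasites in RPMI 1640/Albumax erythrocyte culture, 37 C and 5% CO2. Inhibition is inferred from decreased luminescence after adding detection reagent.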
# SARS PLP yeast: qHTS of Yeast-based Assay for SARS-CoV PLP; S. cerevisiae expressing SARS-CoV PLpro, growth rescue; Potency, µM (titrated, usually from 32.9 µM), for the others: at the top dose activity, positive = growth rescue, actives largely listed as activators; 0.19% of 330,000 active; AID 485353, 2010; calls by dose curve; further: potency means the concentration at half of the fitted maximal effect; 0% is about no effect; nearly all actives have a fitted effect of over 55% in size
# NS1 function inh: qHTS Assay for Inhibitors of Influenza NS1 Protein Function; Potency, µM (series often up to 46.1 µM), for the others: top-dose activity, positive = more growth; 0.4% of 270,000 active; calls by dose curve; further: potency means the concentration at half of the fitted maximal effect; actives are rising curves; nearly all actives have a fitted effect of over 50% in size
#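 Compounds were scored for reversing the slow growth caused by influenza A NS1 in S. cerevisiae, measured by optical density at 600 nm. Assay medium contained 2% galactose at pH 6.0; NS1-free yeast of the same strain were the positive control.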
# Shiga toxin inh: A qHTS for Small Molecule Inhibitors of Shiga Toxin; Vero cells, Shiga toxin protein synthesis inhibition reporter; 9.2% of 290,000 active; inhibition, % at 38.7 µM; in the data active means inhibition mostly above about 28%, no sharp cut-off; inactive means mostly below about 43%; further: 0% is about no effect
# The depositor's hits bear a star; ? = inconclusive; nt = no result shown. Unless noted, the call rests on the fitted dose curve; in most records, active means well fitted inhibition curve with a large enough effect; inconclusive means small, poorly fitted or top-dose-only effect, or another doubt; inactive means no such curve, though single readings can be large or run the other way.
SMILES,CHX counter,Pf growth 96h,Pf growth 48h,SARS PLP yeast,NS1 function inh,Shiga toxin inh
C/C(=N\NC(=O)c1cccc(F)c1)c1ccc(Br)s1,39*,3.7µM*,?,1%,-14%,24
C/C(=N\Nc1ccc(F)cc1F)c1cccs1,35*,12%,20%,-2%,10%,64
Cc1ccn2c(CN3CCOCC3)c(-c3ccccc3)nc2c1,28*,115%,103%,-2%,4%,48*
CCN(CC)S(=O)(=O)c1ccc(-c2nnc(SCC(=O)Nc3cc(OC)cc(OC)c3)o2)cc1,-2,nt,13µM*,2%,7%,-18
COc1ccc(CC(=O)NNC(=O)c2nn(Cc3ccccc3)c(=O)c3ccccc23)cc1OC,5,?,3.3µM*,1%,6%,8
Cc1ccc(-c2nn3c(-c4ccco4)nnc3c3ccccc23)cc1S(=O)(=O)NCC1CCCO1 (stereo not given),-3,-24%,?,1%,-33%,9
O=C(Nc1ccc(Cl)cc1)N1CCSC1=NCc1ccccc1,34,-16%,7%,2%,-1%,25
CC(C)(C)N1CC(C(=O)Nc2cccc(Cl)c2Cl)CC1=O (stereo not given),-4,-11%,13%,4%,2%,-4
COc1ccccc1C(=O)NCCC(=O)Nc1ccncc1,nt,-2%,6%,-6%,nt,nt
Cc1cc2c(cc1C)CSC(c1c(O)ccc3ccccc13)SC2,-2,nt,12µM*,-54%,-31%,-12
Cc1ccc(N2C(=O)c3ccccc3NC2(C(=O)O)c2ccccc2)cc1Cl (stereo not given),66*,11%,95%,0%,0%,99*
Cc1cc2[nH]c(=O)c(=O)[nH]c2cc1S(=O)(=O)NCc1ccc(Cl)cc1,-1,13µM*,-5%,3%,-3%,-2
CSCC[C@H](NC(=O)[C@@H](NC(=O)[C@H](CCC(=O)O)NC(=O)[C@H](CCSC)NC(=O)[C@H](CC(N)=O)NC(=O)[C@H](CCC(=O)O)NC(=O)[C@H](CC(N)=O)NC(=O)[C@H](CO)NC(=O)[C@H](C)N)[C@@H](C)O)C(=O)O,7,nt,nt,nt,nt,37
COc1ccc(NC(=O)c2c(-c3c(Cl)cccc3Cl)noc2C)cn1,-2,-7%,?,-3%,-1%,-7
CCN(CC)c1ccc(NC(=O)Nc2ccccc2)cc1,48*,-57%,?,-1%,-6%,58*
O=C(OCCN=C1NS(=O)(=O)c2ccccc21)C1CC(=O)N(c2ccc3ccccc3c2)C1 (stereo not given),5,nt,10%,-5%,-16%,31
CCOC(=O)c1oc2ccc(S(=O)(=O)n3nc(-c4cc(OC)c(OC)c(OC)c4)cc3N)cc2c1C,8,-9%,13µM*,1%,nt,-17
Cc1ccc2cc(CCNC(=O)c3ccc(C)c([N+](=O)[O-])c3)c(=O)[nH]c2c1,1,4.7µM*,?,1%,9%,-5
COc1ccc(Cl)cc1NC(=O)c1cnccn1,13*,?,13%,-3%,-36%,20
Fc1cc(Br)ccc1Nc1nc2ccccc2n2nnnc12,27*,45%,47%,10%,-8%,42*
COc1ccc(NC(=S)/N=C(\N)Nc2nc(C)c3ccc(C)cc3n2)cc1,3,-12%,12µM*,1%,?,-3
CC1Sc2ccc(C(=O)NCc3cccc(C(F)(F)F)c3)cc2NC1=O (stereo not given),nt,-28%,?,-2%,nt,nt
CC(=O)NC1C(=O)N(Cc2ccccc2)c2ccc(Br)cc21 (stereo not given),1,?,40%,-1%,?,4
CCn1c(SCC(=O)Nc2cc(S(=O)(=O)N3CCOCC3)ccc2OC)nnc1-c1ccncc1,-4,7%,4%,0%,14%,-14
Cc1cccc2cc(C(c3nnnn3CC3CCCO3)N3CCCC4(CCCCC4)C3)c(=O)[nH]c12 (stereo not given),-3,nt,?,-2%,-18%,-13
SMILES,CHX counter,Pf growth 96h,Pf growth 48h,SARS PLP yeast,NS1 function inh,Shiga toxin inh
Cc1cc(C)nc(NC(N)=NC(C)c2ccccc2)n1 (stereo not given),-4,?,15µM*,0%,-9%,-11
CCOC(=O)C1(CCOc2ccccc2)CCN(Cc2cccc(F)c2)CC1,1,?,0%,4%,-19%,5
COc1cc(OC)cc(-c2nnc3n2N=C(c2ccc(OC)c(OC)c2)CS3)c1,-12,nt,nt,nt,nt,-6
CC1(C)CC(=O)c2sc(NS(=O)(=O)c3ccc(Br)cc3)nc2C1,-3,21%,-7%,-2%,nt,-10
O=C(OC(C(=O)NC1CCCC1)c1cccnc1)C1=Cc2ccccc2OC1 (stereo not given),-4,45%,?,-3%,-15%,-22
O=C(COc1ccccc1)NCC(=O)N1CCCCCC1,nt,-8%,4%,2%,nt,nt
O=C(NCc1ccco1)c1ccc(Cn2c(=O)c3ccccc3n(Cc3cccc(Cl)c3)c2=O)cc1,-2,nt,nt,-3%,11%,-5
Cc1ccc(C)c(NC(=O)CCC(=O)N/N=C/c2ccc3c(c2)OCO3)c1,20*,86%,92%,1%,1%,42
O=C(COc1cccc(NC(=O)c2ccco2)c1)c1ccccc1,37*,?,72%,-17%,-76%,62*
COc1ccc(C2c3cc(OC)c(OC)cc3CCN2C(=O)c2ccccc2)cc1OC (stereo not given),-1,2.1µM*,?,?,3%,3
CCOc1ccc(CC(=O)Nc2c(C(=O)Nc3ccccc3)oc3ccccc23)cc1OCC,-3,0.93µM*,-1%,-1%,11%,-12
COc1ccccc1-n1cnc2cc(NS(=O)(=O)c3ccc(Br)cc3)ccc21,-2,5.2µM*,nt,-11%,?,-6
c1ccc(C(Cc2nc(-c3ccccn3)no2)c2ccccc2)cc1,56*,?,?,-19%,-63%,94*
CS(=O)(=O)c1ccc2nc(NC(=O)c3cccc(NS(=O)(=O)c4ccc(F)c(F)c4)c3)sc2c1,19*,4%,41%,9%,27%,35
CCOc1ccc2nc(C)cc(C(=O)O)c2c1,-2,?,12%,-15%,1%,-12
c1ccn2c(SCc3ccc4c(c3)OCO4)nnc2c1,40*,57%,60%,3%,-4%,114*
CC(OC(=O)Cc1n[nH]c(=O)c2ccccc12)C(=O)Nc1ccc(F)cc1 (stereo not given),nt,-13%,?,-6%,nt,nt
Cc1cccc(NC(=O)C(NS(=O)(=O)c2ccc3c(c2)CCC(=O)N3)c2ccccc2)n1 (stereo not given),-2,10µM*,-5%,0%,-35%,15
CCC(=O)Nc1ccc2c(c1)ncn2CCc1ccccc1,7,-12%,5%,0%,1%,27
COC(=O)c1c(-c2c(Cl)cccc2Cl)noc1C(=O)NNC(=O)N(C)C,-2,37%,26%,0%,4%,2
COc1cc(NC(=O)CSCC(=O)Nc2cccc(C(F)(F)F)c2)c(Cl)cc1Cl,-1,12µM*,?,-37%,-3%,9
